Screening data (PubChem BioAssay)
aSyn 5UTR act – Activators via SNCA 5'UTR binding, MLPCN | alpha-synuclein 5'UTR reporter, activators screen | activity score, % (tested at 7.5 µM), hits read low | hit rate 7.1% among 300,000; in the data active = activity score below about -60%
* marks the source's active call; other numbers are inactive results; + = active, no number. The list is a sample of the results.

SMILES | aSyn 5UTR act
COc1ccnc(Oc2ccc3ccccc3c2)c1C#N | -74.3*
Cc1oc(-c2ccc3c(c2)OCCO3)cc1C(=O)NCC(=O)O | -126.1*
O=C1NC(c2cccc(Br)c2)=N/C1=C\c1ccco1 | -105.6*
Cc1ccc(/C=N/n2c(C)nc3ccccc3c2=O)s1 | -89.9*
O=C(Nc1ccc(NC(=O)c2cccs2)cc1Cl)c1ccco1 | -154.0*
Cc1ccc(N2CCN(C(=O)c3cc(C(=O)c4ccccc4C)c[nH]3)CC2)c(C)c1 | 58.4
NC(=O)N/N=C/c1ccc(-c2cccc(C(F)(F)F)c2)o1 | -84.1*
c1ccc(N2CCN(c3ncccn3)CC2)cc1 | -67.7*
O=C(Nc1ncccc1O)c1ccc(S(=O)(=O)Nc2ccccc2)cc1 | +
COc1ccccc1NC(=O)Nc1ccc(N2CCOCC2)cc1 | -134.2*
Cc1cc(/C([O-])=C(/C(=S)Nc2ccc(F)cc2)[n+]2ccccc2)c(C)n1-c1ccc(F)cc1 | -121.1*
CCc1ccc(Nc2n[n+](-c3ccccc3)c(/C=C/c3ccccc3)s2)cc1 | -169.2*
O=C(NC(=S)NCC1CCCO1)c1ccc(Cl)cc1 (stereo not drawn) | -106.1*
O=C(NC(=S)Nc1ccc2oc(-c3cccnc3)nc2c1)c1cccc(Cl)c1 | -115.0*
O=C(N/N=C/c1ccc(Cl)cc1Cl)c1cccc(F)c1 | -212.5*
O=C(c1cc(-c2ccc(Cl)c(Cl)c2)on1)N1CCCCCC1 | -197.9*
COc1cc2ccccc2cc1C(=O)Nc1ccc(Cc2ccncc2)cc1 | -128.9*
COCC(=O)Nc1nnc(-c2cccs2)s1 | -69.7*
Cc1cnc(NC(=O)c2cc3c(s2)CCCC3)s1 | 65.4
O=C1CNC(=S)N1c1nc2ccccc2s1 | 40.7
COCC(C)N1CCC(Oc2cccc(C(=O)NCCc3ccccc3)c2)CC1 (stereo not drawn) | -71.8*
O=C1c2ccccc2C(=O)C1c1ccc2ccccc2n1 | 94.4
CCOC(=O)CSc1nc2cc(OCC)ccc2cc1C#N | -209.5*
CCc1ccc(NC2=NCC(c3ccccc3)S2)cc1 (stereo not drawn) | -140.3*
COc1ccc(-c2nc3c(n2O)CCc2c-3no[n+]2[O-])cc1 | -131.5*
SMILES | aSyn 5UTR act
COc1ccc(C(=O)N/N=C(/C)c2cccc(NC(=O)C(F)(F)F)c2)cc1 | -107.7*
COc1cccc(-c2nnc(-c3ccco3)o2)c1 | -146.8*
COc1ccc(-c2csc(Nc3ccc(C)cn3)n2)cc1OC | -120.0*
CCOC(=O)c1sc2nc3n(c(=O)c2c1C)CCCCC3 | -213.8*
CSc1nc(-c2ccc(N(C)C)cc2)c(C#N)c(=O)n1C | -71.9*
CCOc1ccc(OCc2cccc(C(=O)N/N=C/c3cccnc3)c2)cc1 | 87.0
CN(N=Nc1cccc([N+](=O)[O-])c1)c1cccc([N+](=O)[O-])c1 | -82.4*
CCOC(=O)CSC1=C(C#N)C(c2ccc(C)o2)CC(=O)N1 (stereo not drawn) | 78.1
Cc1conc1NC(c1cccs1)c1ccc2cccnc2c1O (stereo not drawn) | 66.3
C/C(=N\Nc1cccc2cccnc12)c1ccc[nH]1 | -122.6*
Cc1ccc(C(=O)N2C(=O)C(c3ccccc3)Oc3ccccc32)cc1 (stereo not drawn) | 92.8
Clc1ccc(-c2csc(N/N=C\c3cccnc3)n2)cc1 | -76.9*
O=C(Nc1nnc(CCc2ccccc2)s1)c1ccccc1 | -90.8*
Fc1ccccc1Cn1nnc(-c2ccc3c(c2)OCO3)n1 | -76.9*
Cc1cc(O)ccc1N/C=C(\C#N)c1nc2ccccc2o1 | -141.1*
c1ccc2c(c1)nnn2-c1ncnc2sccc12 | -147.1*
CSc1nc(/C=C2\C=Nc3ccccc32)c(O)n1C | -151.5*
O=C(c1cc(COc2cccc(C(F)(F)F)c2)on1)N1C[C@H]2CC[C@H]1C2 | -116.9*
CC1CCc2c(sc(/N=C/c3ccco3)c2C(N)=O)C1 (stereo not drawn) | -125.2*
O=C(Cc1ccc(Br)cc1)Nc1ncc([N+](=O)[O-])s1 | -104.6*
O=C(O)COc1ccc(/C=C/C(=O)c2ccc(C3CCCCC3)cc2)cc1 | -114.6*
CCn1nc(C)c(/C=N/NC(=O)c2ccoc2C)c1C | -111.6*
COc1ccc(NC(=O)C(=S)N2CCCC2)cc1 | -63.2*
CN(CCc1cnn(C)c1)Cc1cn[nH]c1-c1ccc(-c2ccccc2)cc1 | -84.2*
COc1ccc(NC(=S)N/C(=N/CS(=O)(=O)c2ccccc2)c2ccccc2)cc1 | -89.5*
SMILES | aSyn 5UTR act
c1ccc(-c2ccc(-c3nc(-c4ccccn4)no3)cc2)cc1 | 147.2
Cc1cc(O)ccc1N/C=C/c1onc(C)c1[N+](=O)[O-] | -109.6*
COc1ccnc(CSC(N)=Nc2ccc(F)cc2)c1 | -111.4*
COc1ccc2nc(N(CCN(C)C)C(=O)c3ccc4c(c3)OCCO4)sc2c1 | -72.3*
CC(=O)Nc1ccc(-c2csc(NCCc3ccccc3)n2)cc1 | -140.9*
Cc1ccc(S(=O)(=O)N/N=C2/CC(c3ccccc3)Oc3ccccc32)cc1[N+](=O)[O-] (stereo not drawn) | -106.4*
O=C(COc1ccc2ccccc2c1)Nc1cccnc1Cl | -77.2*
CCOC(=O)c1sc2nc3c(cc2c1N)C(=O)CC(C)(C)C3 | -126.0*
O=[N+]([O-])c1ccccc1S(=O)(=O)Oc1ccccc1/C=N/n1cnnc1 | -79.4*
O=C(CCl)Nc1cccc2ncccc12 | -95.4*
Cc1cc(C(=O)COc2ccccc2C(N)=O)c(C)n1C1CC1 | -76.2*
COc1ccc(/C=C/C(=O)c2ccc[nH]2)cc1OC | -146.2*
COc1cc(C)ccc1OCc1cc(C(=O)N2CCCCCCC2)no1 | -62.3*
O=C(Nc1ccc(-c2nnco2)cc1)c1ccccc1 | -78.3*
O=[N+]([O-])c1cccc(-c2nnc(-c3ccccc3)o2)c1 | 67.9
CCCC(=O)c1ccc(-c2ccccc2)cc1 | -70.1*
Nc1nc2ccccc2n1C(=O)CCc1ccccc1 | -62.8*
O=C(Cc1c[nH]c2ccccc12)Nc1nc2ccccc2[nH]1 | -101.3*
Cc1ccccc1NC1=C(Cl)C(=O)N(C2CCCCC2)C1=O | -132.8*
CNc1ccccc(-c2ccc3cc4c(cc3n2)OCO4)c1=O | -214.9*
Cc1cc(C)n2c(Br)c(CSc3nc4ccccc4o3)nc2n1 | -87.2*
COc1cccc(C(=O)NCC(=O)N2CCC(C)CC2)c1 | -115.0*
COc1ccc(CNC(=O)c2ccc(C(C)C)cc2)cc1 | -181.1*
O=C(COc1ccc(Br)cc1Br)NC1CCCC1 | -112.8*
CCN(CC)c1cc(C)c2cc(NC(=O)c3ccccc3F)ccc2n1 | -124.6*
SMILES | aSyn 5UTR act
Cc1ccc(Nc2ncnc3sc(C)c(C)c23)cc1 | -182.1*
COc1ccc(NC(=S)NC(=O)/C=C/c2cccs2)cc1 | -72.8*
CCCCn1cnc2c([nH]c3cc(OC)ccc32)c1=O | -129.2*
O=C(/C=C/c1ccccc1Cl)Nc1ccncc1 | -345.6*
O=C(CCc1ccccc1)c1ccc2c(c1)OCCCO2 | -190.0*
COc1ccc(NC(=O)CSc2n[nH]c(N)n2)cc1OC | -92.3*
O=[N+]([O-])c1cc(/C=N/N2CCCCC2)ccc1Cl | -89.4*
COCc1cc(C)nc2sc(C(=O)Nc3nccs3)c(N)c12 | -120.9*
C(=N\Nc1nc2ccccc2[nH]1)/c1ccccn1 | 111.7
O=C1CCC(O)CCN1CCSc1ccccc1 (stereo not drawn) | -92.9*
COc1ccc(OCCOC(=O)c2cccc(-n3cnnn3)c2)cc1 | -81.3*
Cn1c(-c2cc3ccc(OC(=O)C(C)(C)C)cc3oc2=O)nc2ccccc21 | -117.3*
CN(C)c1ccc(NC(=O)Nc2cccc3ccccc23)cc1 | -76.7*
O=C(Nc1ccc(Cl)cc1)c1ccc2ncsc2c1 | -227.5*
